Where “and” joins values, the source holds several entries; their conditions need not be identical. Identical values can stand only once. The campaign covered roughly 330,000 compounds. About 700 (0.21%) were called active.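 How the source made its calls: active means OD600 absorbance below the run mean of sample wells minus 3.6 SD, in any replicate (cut at about 0.56 in these data); inactive means the rest.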 This excerpt belongs to a sample that is enriched for actives. More than one record can exist for a structure, and the calls need not agree.
Assay: E. coli growth inhibition, primary screen, OD600 (AID 1053175)
Details: Escherichia coli growth, OD600, 23 h; stronger effect = lower value
For `COc1ccc(/C=C(\NC(=O)c2ccccc2)C(=O)NN=Cc2cccnc2)cc1`, the OD600 absorbance was 0.669 (inactive).
For `CC(=NNC(=O)c1ccncc1)c1cc2ccccc2o1`, the OD600 absorbance was 0.717 (inactive).
In the case of `COc1cc(C(=O)ON=C2C=CC(=O)C=C2C)cc(OC)c1OC`, the OD600 absorbance is reported as 0.685 (inactive).
In the case of `O=[N+]([O-])c1cccc(C=NN2CCN(c3ccccn3)CC2)c1`, the OD600 absorbance is reported as 0.693 (inactive).
With `O=C(NN=Cc1ccco1)c1cccs1` the OD600 absorbance was 0.606 (inactive).
For `CCCN1CCn2c3c(c4cc(Br)ccc42)CCCC31` (centres undefined), the OD600 absorbance was 0.655 (inactive).
In the case of `CCOC(=O)C1C2COc3cc(OC)ccc3C2N2C(=O)CN(Cc3ccc(C)cc3)C(=O)[C@@]12C` (some centres undefined), the OD600 absorbance is reported as 0.699 (inactive).
For `CC(=O)NC(=S)Nc1ccc(NC(=S)NC(=O)c2ccc([N+](=O)[O-])cc2)cc1`, the OD600 absorbance was 0.699 (inactive).
With `Cc1ccc(CN(Cc2cccnc2)C(=S)Nc2cccc(Cl)c2C)cc1` the OD600 absorbance was 0.672 (inactive).
For `CC(=NNS(=O)(=O)c1ccc(Br)cc1)c1ccc(-n2ccnc2)cc1`, the OD600 absorbance was 0.734 (inactive).
With `Cc1ccc2cc(C=NNC(=O)[C@@H]3CCCN3)c(Cl)nc2c1` the OD600 absorbance was 0.699 (inactive).
In the case of `O=C(NNC(=O)C1CCCC1)c1ccc(F)cc1`, the OD600 absorbance is reported as 0.706 (inactive).
For `O=C(CN1CCN(c2ccc(F)cc2)CC1)Nc1ccccc1`, the OD600 absorbance was 0.673 (inactive).
For `CC(=O)c1c(C)n([O-])c2ccccc2[n+]1=O`, the OD600 absorbance was 0.186 (active).
In the case of `COc1ccc(S(=O)(=O)ON=C2CCCc3ccccc32)cc1`, the OD600 absorbance is reported as 0.751 (inactive).
With `CCOC1OC(C(=O)N2CCN(Cc3ccc4c(c3)OCO4)CC2)=CC(c2ccc(Br)cc2)C1CCCO` (centres undefined) the OD600 absorbance was 0.677 (inactive) and 0.735 (inactive).
With `COc1cc(C=NNC(=O)c2ccncc2)ccc1OC(=O)c1cccc(Br)c1` the OD600 absorbance was 0.605 (inactive).
In the case of `CCNC1CC(C)S(=O)(=O)c2sc(S(N)(=O)=O)cc21` (centres undefined), the OD600 absorbance is reported as 0.681 (inactive).
With `Cc1ccc(NCC(=O)NN=Cc2ccc([N+](=O)[O-])o2)cc1` the OD600 absorbance was 0.564 (inactive).
In the case of `CC(C)CC(CSc1ccccc1)N1CCN(C)CCC1=O` (centres undefined), the OD600 absorbance is reported as 0.708 (inactive).
For `C=Cc1ccc(C2=CC(=O)CC(c3ccc(OC)cc3)C2)cc1` (centres undefined), the OD600 absorbance was 0.663 (inactive).
In the case of `FC(F)(F)c1cccc(NC(=S)Nc2cccc(Cl)c2)c1`, the OD600 absorbance is reported as 0.501 (active).
For `O=C(C=Cc1ccccc1)NCCSCc1ccccc1Cl`, the OD600 absorbance was 0.63 (inactive).
With `OCCNc1nc(Nc2ccc(Cl)c(Cl)c2)nc2ccccc12` the OD600 absorbance was 0.392 (active).
In the case of `Cc1[nH]c2ccccc2c1C=NNC(=S)NC(C)C`, the OD600 absorbance is reported as 0.649 (inactive).
With `O=C(Nc1ccc(C(=O)N2CCOCC2)cc1)Nc1cccc(C(F)(F)F)c1` the OD600 absorbance was 0.664 (inactive).
With `CCc1n[nH]c(=S)n1N=Cc1c(O)ccc2ccccc12` the OD600 absorbance was 0.677 (inactive).
With `CCOC(=O)C1C2COc3ccc(Cl)cc3C2N2C(=O)c3ccc(C)cc3NC(=O)[C@@]12C` (some centres undefined) the OD600 absorbance was 0.705 (inactive).
For `CC(C)=CCC[C@](C)(OC1OC(COC2OCC(O)C(O)C2O)C(O)C(O)C1O)C1CC[C@]2(C)C1C(O)CC1[C@@]3(C)CCC(OC4OC(CO)C(O)C(O)C4O)C(C)(C)C3CC[C@]12C` (some centres undefined), the OD600 absorbance was 0.621 (inactive).
With `O=C(Nc1ccccc1C(=O)NN=Cc1ccncc1)c1ccccc1` the OD600 absorbance was 0.706 (inactive).
With `C#CCNC(=O)C1=CC(c2coc3ccccc3c2=O)CC(OCc2ccc(CO)cc2)O1` (centres undefined) the OD600 absorbance was 0.691 (inactive) and 0.72 (inactive).
For `Cc1cccc(C)c1NC(=S)N(Cc1cccnc1)Cc1ccccc1Cl`, the OD600 absorbance was 0.706 (inactive).
In the case of `O=C(O)c1cc2c(o1)CCCC2=NO`, the OD600 absorbance is reported as 0.711 (inactive).
In the case of `O=C(O)C1=CC(c2ccc(Br)cc2)CC(OCc2ccc(CO)cc2)O1` (centres undefined), the OD600 absorbance is reported as 0.678 (inactive) and 0.676 (inactive).
For `O=C(CCNc1n[nH]c(=O)[nH]c1=O)NN=Cc1ccc(Cl)cc1`, the OD600 absorbance was 0.691 (inactive).
For `CC(=O)Oc1ccc(C(C)=NN2CCN(Cc3ccc(Cl)cc3)CC2)cc1`, the OD600 absorbance was 0.707 (inactive).
In the case of `O=C(Nc1cc(Cl)cc(Cl)c1)C(NCCCO)c1ccccc1` (centres undefined), the OD600 absorbance is reported as 0.697 (inactive).
For `Cc1ccc(-c2nn(-c3ccccc3)cc2C(=O)NC2CCC(O)CC2)cc1` (centres undefined), the OD600 absorbance was 0.658 (inactive).
With `O=C(CCCN1C(=O)CCC1=O)Nc1ccc(Cl)c(C(F)(F)F)c1` the OD600 absorbance was 0.702 (inactive).
With `CC(=NNC(=O)c1cccc(S(=O)(=O)N2CCCC2)c1)c1ccco1` the OD600 absorbance was 0.651 (inactive).
With `O=C(NCC(F)(F)F)Nc1nnc(C(F)(F)F)s1` the OD600 absorbance was 0.494 (active).
With `CC(C)(C)c1[nH]c2ccccc2c1C=NO` the OD600 absorbance was 0.683 (inactive).
With `COc1ccc(C2C3C(=O)N(C(C)(C)C)C(=O)C3[C@]3(C)C(=O)N(c4cccc(C)c4)C(=O)N23)cc1` (some centres undefined) the OD600 absorbance was 0.681 (inactive).
With `COC(=O)c1cccc(C23CC4(C2)C(CN(CC2CCCCC2)C4c2ccccc2)C3c2ccccc2)c1` (centres undefined) the OD600 absorbance was 0.699 (inactive).
In the case of `Cc1cc(C)c(C)c(OCC(=O)ON=C(N)c2ccccn2)c1`, the OD600 absorbance is reported as 0.733 (inactive).
In the case of `COc1ccc(C=C2N=C(SC)NC2=O)cc1`, the OD600 absorbance is reported as 0.705 (inactive).
With `Cc1cc(C)cc(C(=O)NC2C(=O)N3C(C(=O)O)=C(CSc4nnc(C)s4)CSC23)c1` (centres undefined) the OD600 absorbance was 0.684 (inactive).
In the case of `CC(C)(C)N1C(=O)C2C(c3ccc(Br)cc3)N3C(=O)N(c4ccccc4)C(=O)[C@@]3(Cc3ccccc3)C2C1=O` (some centres undefined), the OD600 absorbance is reported as 0.71 (inactive).
With `CCC1=C(OC(=O)N(CC)CC)N2C(=O)OC(=NCC(=O)OC)[C@]2(C)C2C1=CCC1C(=O)NC(=O)C12` (some centres undefined) the OD600 absorbance was 0.617 (inactive).
For `Oc1c(CN2CCN(c3ccc(F)cc3)CC2)cc(Cl)c2cccnc12`, the OD600 absorbance was 0.332 (active).
With `COC(=O)Oc1ccc(C=NNC(=O)CN(c2ccccc2Br)S(C)(=O)=O)cc1OC` the OD600 absorbance was 0.67 (inactive).
In the case of `CC(=NNC(=O)CCc1ccc(S(=O)(=O)N2CCOCC2)cc1)c1ccc(OC(F)F)cc1`, the OD600 absorbance is reported as 0.715 (inactive).
For `O=C(NN=Cc1ccoc1)c1ccc([N+](=O)[O-])cc1`, the OD600 absorbance was 0.694 (inactive).
With `Cc1ccc(NC(=O)C=NOCC(=O)NCc2ccccc2Cl)cc1` the OD600 absorbance was 0.705 (inactive).
For `CCCC(O)c1cc2cc(OC)c(OC)cc2c(=O)o1` (centres undefined), the OD600 absorbance was 0.667 (inactive).
In the case of `CC1CN(C(=S)Nc2ccccc2F)CC(C)O1` (centres undefined), the OD600 absorbance is reported as 0.662 (inactive).
In the case of `Cc1cccc(NC(=S)Nc2ccc3cn[nH]c3c2)c1`, the OD600 absorbance is reported as 0.655 (inactive).
For `CC(C=NNC(=O)c1ccc2c(c1)OCO2)c1ccccc1` (centres undefined), the OD600 absorbance was 0.695 (inactive).
In the case of `CCCCCCn1cc(C(=O)O)c(=O)c2cc(F)c(N3CCCCC3)cc21`, the OD600 absorbance is reported as 0.628 (inactive).
For `CCn1cc(C(=O)NCCC(=O)NCCO)c(=O)c2cc3c(cc21)OCO3`, the OD600 absorbance was 0.65 (inactive).
For `O=C(O)c1ccc(NN=Cc2ccc(-c3ccc(Cl)cc3Cl)o2)cc1`, the OD600 absorbance was 0.671 (inactive).
In the case of `O=C(Nc1cccc(O)c1)c1ccc(C(=O)c2ccccc2)o1`, the OD600 absorbance is reported as 0.71 (inactive).
With `O=C(CCNS(=O)(=O)c1ccc(Br)cc1)NCC1CCCO1` (centres undefined) the OD600 absorbance was 0.66 (inactive).
For `S=c1[nH]nc(-c2ccncc2)n1N=Cc1cccc2ccccc12`, the OD600 absorbance was 0.739 (inactive).
In the case of `C=CCc1cc(C)ccc1OCCCn1ccnc1`, the OD600 absorbance is reported as 0.666 (inactive).
In the case of `Cc1cccc(NC(=S)Nc2ccc(Cl)c(Cl)c2)c1`, the OD600 absorbance is reported as 0.495 (active).
With `Nc1nnnn1N=Cc1ccc(O)cc1` the OD600 absorbance was 0.733 (inactive).
For `CC(NCC(=O)Nc1cc(Cl)cc(Cl)c1)c1ccccc1` (centres undefined), the OD600 absorbance was 0.522 (active).
With `COc1cc(C=NNC(=O)c2ccc3c(c2)OCCO3)c(Br)c(Br)c1O` the OD600 absorbance was 0.727 (inactive).
In the case of `Cc1nnc(NCCO)c2ccccc12`, the OD600 absorbance is reported as 0.66 (inactive).
With `Cc1nn(-c2ccccc2)c(C)c1C=Nn1c(-c2ccccc2Br)n[nH]c1=S` the OD600 absorbance was 0.624 (inactive).
For `CC1CN(C(C)CO)C(=O)c2cc(NC(=O)Cn3cnnn3)ccc2OC1CN(C)Cc1ccc(Cl)c(Cl)c1` (centres undefined), the OD600 absorbance was 0.734 (inactive).
With `Cc1c(C(=O)NC(C)C2CC3CCC2C3)cccc1[N+](=O)[O-]` (centres undefined) the OD600 absorbance was 0.695 (inactive).
For `CCOC1OC(C(=O)NCc2nc3ccccc3[nH]2)=CC(c2cn(C(C)=O)c3ccccc23)C1CCCO` (centres undefined), the OD600 absorbance was 0.677 (inactive) and 0.601 (inactive).
For `c1ccc(N=C2N=C(Nc3ccccn3)c3ccccc32)nc1`, the OD600 absorbance was 0.705 (inactive).
For `C=C[C@]1(C)CC(OC(=O)CSCCN(CC)CC)[C@]2(C)C(C)CC[C@]3(CCC(=O)C32)C(C)C1O` (some centres undefined), the OD600 absorbance was 0.499 (inactive) and 0.432 (active).
For `COc1ccc(OC)c(C=Nn2c(-c3n[nH]c4c3CCC4)n[nH]c2=S)c1`, the OD600 absorbance was 0.697 (inactive).
For `Cc1c(Cl)cccc1NC(=S)N(Cc1ccccc1)Cc1cccnc1`, the OD600 absorbance was 0.58 (active).
With `COc1cccc(C=NNC(=O)CSc2cccc3cccnc23)c1` the OD600 absorbance was 0.635 (inactive).
In the case of `CC(NC(=O)C(=O)NN=Cc1ccc(Cl)cc1)c1ccccc1` (centres undefined), the OD600 absorbance is reported as 0.673 (inactive).
For `CCNC(=S)N1CCN(C(=O)c2ccco2)CC1`, the OD600 absorbance was 0.73 (inactive).
With `COc1cc(C=NNC(=O)c2ccc3c(c2)OCCO3)cc(Br)c1O` the OD600 absorbance was 0.712 (inactive).
In the case of `O=C(COC(=O)c1ccc(F)cc1)NCC1COc2ccccc2O1` (centres undefined), the OD600 absorbance is reported as 0.688 (inactive).
In the case of `COc1ccc(C2C=CCN(S(=O)(=O)C=Cc3ccccc3)C(Cc3ccccc3)C(=O)N2Cc2ccc(F)cc2)cc1` (centres undefined), the OD600 absorbance is reported as 0.733 (inactive).
For `O=C(O)c1csc(NN=Cc2ccc(Br)cc2)n1`, the OD600 absorbance was 0.677 (inactive).
In the case of `C[C@]12C(=O)N(c3cccc(F)c3)C(=O)N1C1c3ccccc3OCC1C2c1ccccc1` (some centres undefined), the OD600 absorbance is reported as 0.707 (inactive) and 0.703 (inactive).
For `Cc1cc(C)nc(NN=Cc2ccccc2OCc2ccccc2)n1`, the OD600 absorbance was 0.638 (inactive).
In the case of `COC(=O)NN=Cc1c[nH]c2ccccc12`, the OD600 absorbance is reported as 0.738 (inactive).
With `CC(C)(C)C(=O)C=c1[nH]c(=O)c(=Cc2ccccc2F)s1` the OD600 absorbance was 0.718 (inactive).

From PubChem BioAssay AID1053175 (ICCB-Longwood Screening Facility, Harvard Medical School, 2014)
